# Test results reported in the supplement of paper PMC6331611.
# ± gives the standard deviation of the averaged measurements. Over roughly 1,600 compounds, “normalized growth (OD600, IQM-normalized) in LPM” has its median near 1; the lowest 2% begin near 0.014. The entries come from a sample that favours the lowest values as a whole.
# Test system: Salmonella enterica serovar Typhimurium SL1344
# Test: normalized growth (OD600, IQM-normalized) in LPM (fraction of plate interquartile mean); higher = more bacterial growth (less inhibition)
# Conditions: LPM pH 5.8; 10 µM; 16 h
row,Compound,normalized growth
1,CCC(=O)c1c(O)cc(O)cc1O,1.09 ± 0.016
2,CCCc1nc(C(C)(C)O)c(C(=O)OCc2oc(=O)oc2C)n1Cc1ccc(-c2ccccc2-c2nnn[nH]2)cc1,1.005 ± 0.0069
3,Cl.N=C(N)NCCC[C@H](N)C(=O)O,1 ± 0.042
4,CCCCCNC(=N)N/N=C/c1c[nH]c2ccc(OC)cc12,1.09 ± 0.12
5,CO[C@H]1C[C@H](O[C@H]2[C@H](C)O[C@@H](O[C@@H]3/C(C)=C/C[C@@H]4C[C@@H](C[C@]5(C=C[C@H](C)[C@@H](C6CCCCC6)O5)O4)OC(=O)[C@@H]4C=C(C)[C@@H](O)[C@H]5OC/C(=C\C=C\[C@@H]3C)[C@]54O)C[C@@H]2OC)O[C@@H](C)[C@@H]1O,0.776 ± 0.03
6,O=C(O)c1cn(C2CC2)c2cc(N3CCNCC3)c(F)cc2c1=O,0.0145 ± 0.0063
7,N[C@@H](Cc1ccc(O)cc1)C(=O)O,0.979 ± 0.02
8,CN1CC(=O)N2[C@H](c3ccc4c(c3)OCO4)c3[nH]c4ccccc4c3C[C@@H]2C1=O,1.19 ± 0.024
9,CCCCC(CC)COC(=O)C(C#N)=C(c1ccccc1)c1ccccc1 (configuration not stated),0.82 ± 0.0086
10,CCC(=O)OCC(=O)[C@@]1(OC(=O)CC)[C@@H](C)C[C@H]2[C@@H]3CCC4=CC(=O)C=C[C@]4(C)[C@@]3(F)[C@@H](O)C[C@@]21C,1.06 ± 0.047
11,CN(C)CCN(Cc1ccccc1)c1ccccn1,0.906 ± 0.035
12,C[C@H]1c2cccc(O)c2C(=O)C2=C(O)[C@]3(O)C(=O)C(C(N)=O)=C(O)[C@@H](N(C)C)[C@@H]3[C@@H](O)[C@@H]21,0.0125 ± 0.00056
13,CCCCC(O)c1ccccc1 (configuration not stated),0.984 ± 0.032
14,Cc1cc2nc3c(=O)[nH]c(=O)nc-3n(CC(O)C(O)C(O)COP(=O)(O)O)c2cc1C (configuration not stated),0.822 ± 0.056
15,CN1CCN(c2c(F)cc3c(=O)c(C(=O)O)cn4c3c2SCC4)CC1,0.02519 ± 0.00023
16,C[C@H]1COc2c(C3(N)CC3)c(F)cc3c(=O)c(C(=O)O)cn1c23,0.008373 ± 7.5e-05
17,C=CCCCCCCCCC(=O)[O-].C=CCCCCCCCCC(=O)[O-].[Zn+2],1.15 ± 0.041
18,COc1ccc(CN(CCN(C)C)c2ncccn2)cc1,1.11 ± 0.038
19,CC1CCc2cc(F)cc3c(=O)c(C(=O)O)cn1c23 (configuration not stated),0.0174 ± 0.0072
20,CCCCCCCCCC(=O)N[C@@H](Cc1c[nH]c2ccccc12)C(=O)N[C@@H](CC(N)=O)C(=O)N[C@@H](CC(=O)O)C(=O)N[C@@H]1C(=O)NCC(=O)N[C@@H](CCCN)C(=O)N[C@@H](CC(=O)O)C(=O)N[C@H](C)C(=O)N[C@@H](CC(=O)O)C(=O)NCC(=O)N[C@H](CO)C(=O)N[C@@H]([C@H](C)CC(=O)O)C(=O)N[C@@H](CC(=O)c2ccccc2N)C(=O)O[C@@H]1C [DAPTOMYCIN (5 millimolar/DMSO)],1.02 ± 0.057
21,CN(Cc1cnc2nc(N)nc(N)c2n1)c1ccc(C(=O)NC(CCC(=O)O)C(=O)O)cc1 (racemic),0.665 ± 0.054
22,CCOC(=O)CCC(=O)O[C@H]1[C@H](O[C@@H]2[C@@H](C)[C@H](O[C@H]3C[C@@](C)(OC)[C@@H](O)[C@H](C)O3)[C@@H](C)C(=O)O[C@H](CC)[C@@](C)(O)[C@H](O)[C@@H](C)C(=O)[C@H](C)C[C@@]2(C)O)O[C@H](C)C[C@@H]1N(C)C,1.14 ± 0.045
